About 83,000 compounds went through this panel and 20% of them were active in at least one assay; those are over-represented in the sample as a whole.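 Plates (96-well) were seeded with cells, treated with compound at one concentration, and incubated for 48 hours before percent growth was determined.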 A number with no mark means an inactive call. Active and inactive are the calls of the source. Rule for the calls: active = growth percent below 10; inactive = the rest.
Each molecule was assayed on BT-549 breast (assay: NCI-60 one-dose screen, 48 h (100 = growth as untreated, 0 = no growth, -100 = all killed)). Conditions: 10 µM unless noted.
In the case of `NC(=O)NN=C(C1CC1)C1CC1`, the growth is reported as 106%. `Clc1ccc(CCC(Cn2ccnc2)Sc2c(Cl)cccc2Cl)cc1` (stereo not drawn) was tested, and the growth was 52%. Molecule `c1ccc(-c2nn[nH]n2)c(-c2ccc(CN3CCN(c4nsc5ccccc45)CC3)cc2)c1` has a growth of 106%. `COC1CC2CCC(C)C(O)(O2)C(=O)C(=O)N2CCCCC2C(=O)OC(C(C)CC2CCC(O)C(OC)C2)CC(=O)C(C)C=C(C)C(O)C(OC)C(=O)C(C)CC(C)/C=C/C=C/C=C1C` (stereo not drawn) gave a growth of 32.5%. Work on `O=C(/C=C/c1ccc(Cl)cc1)c1ccccc1` yielded a growth of 104%. `O=C1OCCCCCCCCCC#Cc2ccccc21` showed a growth of 124%. Molecule `O=C(OC[C@H]1O[C@H](OC(=O)c2cc(O)c(O)c(OC(=O)c3cc(O)c(O)c(O)c3)c2)[C@H](OC(=O)c2cc(O)c(O)c(OC(=O)c3cc(O)c(O)c(O)c3)c2)[C@@H](OC(=O)c2cc(O)c(O)c(OC(=O)c3cc(O)c(O)c(O)c3)c2)[C@@H]1OC(=O)c1cc(O)c(O)c(OC(=O)c2cc(O)c(O)c(O)c2)c1)c1cc(O)c(O)c(OC(=O)c2cc(O)c(O)c(O)c2)c1` has a growth of 47.4%. `NC(N)=N/N=C(/c1ccccc1)c1ccc(Cl)cc1` was tested, and the growth was 70.2%. With `CC1(C)OC(=O)C(=Cc2ccccc2Br)C(=O)O1` the growth was 107%. For `CCOC(=O)/C(=C/c1ccccc1)C(=O)c1ccccc1`, the growth was 73.4%. Molecule `Cc1c(NCc2nnc3n(Cc4ccccc4)c(=O)c4c5c(sc4n23)CCCC5)c(=O)n(-c2ccccc2)n1C` has a growth of 91.7%. With `C/C(=N/N=C(N)N)c1ccc(N)cc1` the growth was 70.1%. With `COc1cc2c(-c3nc4cc(Cl)c(F)cc4s3)cc(=O)oc2c(C)c1OC` the growth was -81.8% (active). For `Cn1c(=O)c2nc(SCc3ccccc3)n(C)c2n(C)c1=O`, the growth was 107%. For `O=C(/C(=C/c1ccc([N+](=O)[O-])cc1)c1ccccc1)c1ccccc1`, the growth was 15.5%. For `CC(C)(C)c1ccc(C(O)CCCN2CCC(C(O)(c3ccccc3)c3ccccc3)CC2)cc1` (stereo not drawn), the growth was 42.1%. `CCCCc1nc(Cl)c(CO)n1Cc1ccc(-c2ccccc2-c2nn[nH]n2)cc1` was tested, and the growth was 106%. `CCCCN(CCCC)CCCOC(=O)c1ccc(N)cc1` was tested, and the growth was 82.4%. With `CO[C@H]1CC(O[C@@H]2/C(C)=C/C[C@@H]3C[C@@H](C[C@]4(CC[C@H](C)[C@@H](C5CCCCC5)O4)O3)OC(=O)[C@@H]3C=C(C)/C(=N/O)[C@H]4OC/C(=C\C=C\[C@@H]2C)[C@]43O)O[C@@H](C)C1O` (stereo partly drawn) the growth was -88.3% (active). `Cc1cc2c(C#N)n3c(c2cc1C)C(=O)C(c1ccccc1)Oc1ccccc1-3` (stereo not drawn) gave a growth of 17%. `Cc1ccc(C(C)C)cc1NC(=O)Nc1ccc([N+](=O)[O-])cc1` was tested, and the growth was -1.5% (active). `CC/C=C\C=C/C(=O)N/C=C/CC1Cc2cccc(O)c2C(=O)O1` (stereo not drawn) was tested, and the growth was 75.2%. `Cc1cc(N2CCOCC2)nc(N2CCOCC2)n1` showed a growth of 73.6%. `COc1cc(OC)c2cc(C(=O)O)c(=O)oc2c1` gave a growth of 77.5%. In the case of `COc1cc(/C=C/C(=O)c2c(-c3ccc(F)cc3)nc3sc(C)nn23)cc(OC)c1OC`, the growth is reported as 12%. `CC[C@@H]1OC(=O)[C@H](C)[C@@H](O[C@H]2C[C@@](C)(OC)[C@@H](O)[C@H](C)O2)[C@H](C)[C@@H](O[C@@H]2O[C@H](C)C[C@H](N(C)C)[C@H]2O)[C@](C)(O)C[C@@H](C)[C@@H]2N[C@@H](COCCOC)O[C@H]([C@H]2C)[C@]1(C)O` showed a growth of 92.2%. For `N#Cc1ccc(NC(=O)Nc2ccc(Oc3ccc(NC(=O)Nc4ccc(C#N)cc4)cc3)cc2)cc1`, the growth was -15.5% (active). `Nc1c2ccccc2nc2ccccc12` (tested in a mixture with another compound) gave a growth of 57.3%. For `COc1cc2c(C#N)n3c(c2cc1OC)C(=O)C(c1ccccc1)Oc1ccccc1-3` (stereo not drawn), the growth was -7.13% (active). With `CC[C@H](C)C(=O)O[C@H]1C[C@@H](C)C=C2C=C[C@H](C)[C@H](CC[C@@H]3C[C@@H](O)CC(=O)O3)[C@H]21` the growth was 82.4%. Molecule `O=C(/C(=C/c1cccc([N+](=O)[O-])c1)c1ccccc1)c1ccccc1` has a growth of 33.1%. `NC(N)=NN=c1c(=O)c2ccccc2c1=O` showed a growth of 92.3%. `NS(=O)(=O)c1ccc(NC2=C(Cl)C(=O)c3ccccc3C2=O)cc1` was tested, and the growth was 84.4%. In the case of `COc1ccc(OC)c(NC(=O)c2cc3oc4ccccc4c3cc2O)c1`, the growth is reported as 89.1%. `CCS(=O)(=O)OCCCl` showed a growth of 89.6%. `COc1ccc(-c2csc(NC(=O)c3cc(O)c(O)c(O)c3)n2)cc1` was tested, and the growth was 66.9%. In the case of `CCCc1cc(=O)n2c(C(=O)Nc3ccccc3OC)c(C(=O)Nc3ccc(F)cc3)sc2n1`, the growth is reported as -14.2% [30 µM] (active). Molecule `COc1cc(C2=NN(C(C)=O)C(c3ccc(OC(C)=O)cc3OC(C)=O)O2)c(OC(C)=O)c2ccccc12` (stereo not drawn) has a growth of 23.8%.

Source: PubChem BioAssay (NCI)
